This passage reports AC50 and outcome results from PubChem BioAssay (EPA / NIEHS).

Records with an inconclusive call do not appear. Activity calls are given as the source filed them. The calls were made as follows, unless noted: active = hit-call score of the fitted dose curve at least 0.9, where 1 is the maximum; inactive = score below 0.9.

Test [1] is described as follows: CCTE_Shafer_MEA_acute_cross_correlation_HWHM: CCTE's Neural Acute Assay for Cross Correlation at Half Width at Half Maximum, Shafer Lab (AID 2284026).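 Also: percent change per well from pre-dose baseline in spike cross-correlogram half width; hits are a decrease in cross-correlogram half width relative to DMSO.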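 As to outcome: spontaneous network firing of rat primary cortical neurons on multiwell microelectrode arrays.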 The gist of the method: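 Read-out: half width at half maximum of action-potential cross-correlogram, percent change versus pre-treatment baseline, fitted in loss direction against DMSO. Rat cortical cultures, DIV 13 or 15, dosed 0.03-40 uM, 40-min recordings at 37 C.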

The nature of test [2]: CCTE_Shafer_MEA_acute_synchrony_index: CCTE's Neural Acute Assay for Synchrony, Shafer Lab (AID 2284027).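 Also: network synchrony index of spontaneous spiking in primary rat cortical neurons on MEAs; fitted for loss of signal so actives lower synchrony relative to DMSO.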 A digest of the protocol: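 The synchrony index is taken as percent change per well between a 40 min baseline and a 40 min recording with compound (0.03–40 uM), at 37C. Rat cortical cultures on multiwell MEAs at DIV 13 or 15, spike threshold 8× rms noise.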
Test [3] has as its target Estrogen receptor (Homo sapiens) (UniProt P03372). The test is described as follows: CCTE_Deisenroth_AIME_384WELL_LUC_Active: CCTE's 384-well Estrogen Receptor Transactivation Assay with AIME metabolic competence (ERTA luciferase; metabolism positive), Deisenroth Lab (AID 2284030; active = hit-call score of the fitted dose curve at least 0.9, where 1 is the maximum). The gist of the method: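 Readout: bioluminescent luciferase induction in VM7Luc4E2 cells 24 hour after receiving medium from a 2 h rat hepatic S9 (induced, alginate microsphere) metabolism step. Concentrations 0.002 - 200 uM; activity scaled to 17beta-estradiol positive control.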

A short description of test [4]: CCTE_Deisenroth_AIME_384WELL_CTox_Active: Cytotoxicity Assessment (CTOX) in CCTE's 384-well Estrogen Receptor Transactivation Assay with AIME metabolic competence (metabolism positive), Deisenroth Lab (AID 2284037; active = hit-call score of the fitted dose curve at least 0.9, where 1 is the maximum;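 also: chemicals first conditioned 2 h by alginate-bound induced rat liver S9 before cells; activity means signal loss indicating cell death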). The gist of the method:
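VM7Luc4E2 breast cells received medium pre-incubated 2 h with chemical over alginate microspheres holding induced male Sprague Dawley rat liver S9; viability read 24 h later by protease-substrate fluorescence. Loss of signal, bidirectional fit, 0.002–200 uM.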

A short description of test [5]: CCTE_Deisenroth_AIME_384WELL_CTox_Inactive: Cytotoxicity Assessment (CTOX) in CCTE's 384-well Estrogen Receptor Transactivation Assay without AIME metabolic competence (metabolism negative), Deisenroth Lab (AID 2284039; active = hit-call score of the fitted dose curve at least 0.9, where 1 is the maximum;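 also: cell viability via live-cell protease substrate cleaved to fluorescent probe; cells exposed 24 h to medium preincubated 2 h with alginate-water beads without S9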). The gist of the method: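 VM7Luc4E2 cells, metabolism-negative arm: test chemicals (0.002–200 uM, 10 points) pre-incubated 2 h with alginate-water microspheres, then medium transferred to cells for 24 h. Viability read as protease-substrate cleavage to fluorescent probe; loss-of-signal, bidirectional fitting.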

In test [6] the target is Estrogen receptor (Homo sapiens) (UniProt P03372). Briefly: CCTE_Deisenroth_AIME_384WELL_LUC_Shift: CCTE's 384-well Estrogen Receptor Transactivation Assay with AIME metabolic competence data shift (ERTA luciferase; difference in metabolism positive and negative), Deisenroth Lab (AID 2284041).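 Also: shift is response with S9 minus without S9 so positive means metabolism raised ER signal.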 A digest of the protocol: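 Here, parent compounds undergo 2 h phase I metabolism by PB/BNF-induced rat S9 before 24 h transactivation in VM7Luc4E2 cells; the curve models S9-positive minus S9-negative response over a 10-point series.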
Sequence of Estrogen receptor (Homo sapiens) (P03372 whole entry, looked up): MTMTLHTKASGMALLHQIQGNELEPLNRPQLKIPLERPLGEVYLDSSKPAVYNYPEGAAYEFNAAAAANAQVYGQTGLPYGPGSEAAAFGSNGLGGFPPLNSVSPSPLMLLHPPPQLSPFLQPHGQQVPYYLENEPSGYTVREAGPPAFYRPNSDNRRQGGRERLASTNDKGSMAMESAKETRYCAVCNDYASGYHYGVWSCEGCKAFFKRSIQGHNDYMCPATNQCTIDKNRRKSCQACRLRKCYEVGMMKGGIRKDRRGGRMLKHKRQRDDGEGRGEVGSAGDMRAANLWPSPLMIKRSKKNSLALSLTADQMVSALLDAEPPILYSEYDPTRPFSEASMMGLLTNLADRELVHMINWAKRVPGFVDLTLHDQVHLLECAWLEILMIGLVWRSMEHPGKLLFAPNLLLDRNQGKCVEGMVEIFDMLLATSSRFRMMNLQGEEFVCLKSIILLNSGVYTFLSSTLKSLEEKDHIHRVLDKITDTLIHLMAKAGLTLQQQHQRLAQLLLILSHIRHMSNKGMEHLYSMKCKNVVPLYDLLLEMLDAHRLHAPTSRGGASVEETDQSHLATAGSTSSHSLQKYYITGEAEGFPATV

Test [7] is described as follows: CCTE_Shafer_MEA_dev_firing_rate_mean: CCTE's Neural Network Formation Assay for Mean Firing Rate, Shafer Lab (AID 2284031). A digest of the protocol: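 Spike frequency (spikes/recording length, averaged over active electrodes) was recorded on days 5, 7, 9 and 12 and collapsed to AUC; rat cortical cultures received compound continuously over 12 days of network development.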

A short description of test [8]: CCTE_Shafer_MEA_dev_per_burst_spike_percent: CCTE's Neural Network Formation Assay for Percent of Spikes in a Burst, Shafer Lab (AID 2284032). The gist of the method:
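Value is trapezoidal AUC over recordings on days 5, 7, 9 and 12 of the well-mean fraction of spikes falling in single-electrode bursts; rat cortical cultures exposed continuously from plating, treatment renewed DIV 5 and 9, fitted downward against DMSO.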

A short description of test [9]: CCTE_Shafer_MEA_dev_active_electrodes_number: CCTE's Neural Network Formation Assay for Number of Active Electrodes, Shafer Lab (AID 2284040; active = hit-call score of the fitted dose curve at least 0.9, where 1 is the maximum). A digest of the protocol:
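Counts electrodes per well firing at least 5 spikes/min, recorded on days 5, 7, 9 and 12 in rat cortical cultures dosed continuously from plating (treatment refreshed DIV 5, 9). Value is the area under the curve over recordings, fitted downward relative to DMSO.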

Test [10] in a line: CCTE_Deisenroth_AIME_96WELL_CTox_Active: Cytotoxicity Assessment (CTOX) in CCTE's 96-well Estrogen Receptor Transactivation Assay with AIME metabolic competence (metabolism positive), Deisenroth Lab (AID 2284028; active = hit-call score of the fitted dose curve at least 0.9, where 1 is the maximum). A digest of the protocol: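 Cytotoxicity in VM7Luc4E2 breast cells after 24 h exposure to medium from a 2 h metabolic pre-incubation with induced rat hepatic S9 in alginate microspheres; fluorescent live-cell protease readout, 10-point series 0.002–200 uM, n=4.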

`CCN(CC)C(=O)c1cc(S(=O)(=O)Cc2ccccc2)c(N2CCC(c3ccccc3)CC2)cc1N(CC)CCN(C)C`: the AC50 in [1] is 11 µM (active); in test [2] it was 11.8 µM (active). Moreover, the compound was classed as inactive in test [3], in [4], in test [5] and in [6].
In the case of `CN(C)c1ccc(C(=C2C=CC(=[N+](C)C)C=C2)c2ccc(N(C)C)cc2)cc1`, the AC50 in test [1] was 2.13 µM (active); in test [2] it was 1.42 µM (active).
In the case of `COc1cccc([C@H](O)C2CCN(CCc3ccc(F)cc3)CC2)c1OC`, the concentration at half-maximal activity (AC50) in test [1] was 10.2 µM (active). The compound was called inactive in [2], in test [3] and in test [6].
Regarding `CCN(Cc1cccc(S(=O)(=O)O)c1)c1ccc(C(=C2C=CC(=[N+](CC)Cc3cccc(S(=O)(=O)O)c3)C=C2)c2ccccc2S(=O)(=O)[O-])cc1`, the result in test [1] was inactive. Moreover, the concentration at half-maximal activity (AC50) in [2] was 12.9 µM (active).
`O=c1[nH]sc2ccccc12`: the results for the concentration at half-maximal activity (AC50) in [1] and in [2] were 32.6 µM (active) and 20 µM (active), respectively. The compound was called inactive in [3], in test [4] and in test [6].
Consider `Clc1ccccc1C(c1ccccc1)(c1ccccc1)n1ccnc1`, for which the AC50 was 9.09 µM (active) in test [1] and 6.8 µM (active) in test [2]. Moreover, the call in test [7] and in [8] was inactive.
Consider `OC12N=C(c3ccccc3)SC1Cc1cc(Cl)ccc12` (stereo not given), for which the half-maximal activity concentration (AC50) in [1] was 31.3 µM (active); in test [2], 31.8 µM (active); in [6], 3.82 µM (active). Also, the call in test [3] was inactive.
As for `Cc1cc2c(cc1C(F)(F)F)N(C(=O)Nc1ccc(Oc3cccnc3C)nc1)CC2`, the compound was called inactive in test [1] and in [2].
In the case of `CN1C(=O)CC[C@H]1c1cccnc1`, the compound was called inactive in test [1], in [2], in test [7], in test [8] and in test [9].
For the compound `CN(C)C(=O)C1(N2CCCCC2)CCN(CC[C@@]2(c3ccc(Cl)c(Cl)c3)CN(C(=O)c3ccccc3)CCO2)CC1`, the half-maximal activity concentration (AC50) in [1] was 22.1 µM (active); in test [2], 19.5 µM (active).
As to `CCCCOC(=O)c1ccc(O)cc1`, the compound was called inactive in test [1] and in test [2].
Regarding `O=C(O)c1ccccc1-n1cc(C(=O)O)c(=O)c2cc(Nc3c(F)cc(F)cc3Cl)c(Cl)cc21`, the compound was called inactive in [1] and in [2].
Take `NC(=O)c1nc(-c2cccc(-c3cc(F)ccc3OCC(F)(F)C(F)(F)F)c2)n[nH]1`: the half-maximal activity concentration (AC50) is 8.29 µM (active) in test [1] and 6.63 µM (active) in test [2].
In the case of `CC1=CC(=O)/C(=C(/C)O)C(=O)O1`, the call in test [1] and in test [2] was inactive.
Consider `NCc1cccc(C2CCN(C(=O)c3ccc(C#Cc4ccccc4F)o3)CC2)c1`, for which the half-maximal activity concentration (AC50) in [1] is 34.9 µM (active); in test [2], 28.6 µM (active).
Regarding `O=C1O[C@H]([C@@H](O)CO)C(O)=C1O`, the outcome in test [1], in test [2], in test [7], in test [8] and in [9] was inactive.
In the case of `Cc1c2ccccc2c(C)c2c1ccc1ccccc12`, the AC50 is 26.3 µM (active) in test [1], 36.9 µM (active) in test [2] and 13.9 µM (active) in [3]. Also, the compound was called inactive in test [4] and in test [6].
Consider `CCCCCCCCCCCCO`, for which the figures for the AC50 in [1] and in test [2] were 28.8 µM (active) and 27.6 µM (active), respectively.
Regarding `Cc1cn([C@H]2C[C@H](N=[N+]=[N-])[C@@H](CO)O2)c(=O)[nH]c1=O`, the outcome in [1], in [2], in test [3], in test [5] and in [6] was inactive.
Take `COc1cc(C(=O)NC2CCN(C)CC2)ccc1Nc1ncc2c(n1)N(C1CCCC1)CC(F)(F)C(=O)N2C`: the half-maximal activity concentration (AC50) in [1] was 30.1 µM (active); in [2], 18.6 µM (active).
Take `CC(=O)N1CCN(c2ccc(OC[C@H]3CO[C@](Cn4ccnc4)(c4ccc(Cl)cc4Cl)O3)cc2)CC1`: the AC50 in test [1] was 33.1 µM (active). Besides, the compound was called inactive in [2].
`CN(C[C@@H](CC[N+]12CCC(C3CCCCC3)(CC1)CC2)c1ccc(Cl)c(Cl)c1)C(=O)c1cc(C(F)(F)F)cc(C(F)(F)F)c1`: the half-maximal activity concentration (AC50) in test [1] is 8 µM (active); in test [2], 8.29 µM (active).
For the compound `CC(C)(C)c1cc(/C=C2\SC(N)=NC2=O)cc(C(C)(C)C)c1O`, the result in test [1], in test [2], in test [3], in test [4], in test [5] and in test [6] was inactive.
Turning to `CC[C@@H]1C[C@H](N(Cc2cc(C(F)(F)F)cc(C(F)(F)F)c2)C(C)=O)c2cc(C(F)(F)F)ccc2N1C(=O)OC(C)C`, the compound was called inactive in test [1]. The AC50 in test [2] was 3.97 µM (active).
Take `CO[C@H]1/C=C/O[C@@]2(C)Oc3c(C)c(O)c4c(O)c(c(/C=N/N5CCN(C)CC5)c(O)c4c3C2=O)NC(=O)/C(C)=C\C=C\[C@H](C)[C@H](O)[C@@H](C)[C@@H](O)[C@@H](C)[C@H](OC(C)=O)[C@@H]1C`: the result in test [2] was inactive. Further, the values for the AC50 in [4] and in test [5] were 41.3 µM (active) and 63.7 µM (active), respectively.
Take `Cc1ccc(C(C)C)cc1`: the call in [3], in test [4] and in test [6] was inactive.
Turning to `c1ccc2n[nH]nc2c1`, the result in [1], in test [2], in test [4] and in test [5] was inactive.
For the compound `CC(O)CC(C)(C)O` (stereo not given), the result in [1], in test [2], in test [4] and in [5] was inactive.
On to `C[C@]12CC[C@@H]3c4ccc(O)cc4CC[C@H]3[C@@H]1CC[C@H]2O`, for which the compound was called inactive in test [1], in test [2] and in [5].
For the compound `O=c1c(-c2ccc(O)cc2)coc2cc(O)cc(O)c12`, the result in [10] was inactive.

By AC50 is commonly meant the concentration giving half of the maximal activity seen.
